# Compound activity as filed in PubChem BioAssay.
# Rows were chosen to be rich in hits. Some 3% of all compounds tested hit in one or more screens of this group.
# SARS PLP yeast – qHTS of Yeast-based Assay for SARS-CoV PLP. S. cerevisiae expressing SARS-CoV PLpro, growth rescue. AID 485353, 2010. Potency, µM (top dose mostly 32.9 µM), usual class: activators. 0.19% of 330,000 active; calls by dose curve; further: nearly all actives have a fitted effect of over 55% in size
# Sm TGR inh – qHTS Assay for the Inhibitors of Schistosoma Mansoni Peroxiredoxins | Schistosoma mansoni thioredoxin glutathione reductase (TGR), Q962Y6 | Potency, µM (top dose mostly 114 µM), hits mostly inhibitors | 3% of 360,000 active | purified TGR, DTNB reduction, TNB absorbance 405 nm; active means well fitted inhibition curve with a large enough effect; inconclusive means small, poorly fitted or top-dose-only effect; inactive means no such curve, though single readings can be large or run the other way; further: nearly all actives have a fitted effect of over 60% in size
#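 TGR 20 nM + NADPH 100 uM (dispensed conc.), cpd preinc 15 min RT; start with NADPH (500 uM addition) then DTNB (15 mM addition). Kinetic TNB absorbance, 405 nm filter. Four-parameter Hill fit across titration.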
# Hits are given with their value; n = inactive; u = inconclusive; x = no result shown; ! = not active in a repeat; [ ] = another dose, or the depositor's remark.
SMILES,SARS PLP yeast,Sm TGR inh
COCCCNC(=O)CS(=O)Cc1nc(-c2ccccc2C)oc1C (centres undefined),n,40µM
CNS(=O)(=O)c1ccc(-c2ccc(C=C3C(=O)NC(=O)NC3=O)o2)cc1,n,u
Cc1c(OCC(=O)NCCCN2CCOCC2)ccc2c1oc(=O)c1ccccc12,n,n
COC(=O)C(Cc1c[nH]c2ccccc12)NC(=O)COc1ccc(Cl)cc1Cl (centres undefined),x,n
CCn1c(=O)[nH]c2ccccc2c1=O,n,n
CCOCCCNC(=S)Nc1ccc2nc(N3CCCC3)cc(C)c2c1,n,50.1µM
COc1ccc(NC(=O)CN(C)C(=O)c2cc(S(=O)(=O)N(C)C)ccc2N2CCCC2)cc1,x,n
COc1ccc(C(=O)C2CCCN(C(=O)CCc3ccccn3)C2)c(C)c1 (centres undefined),n,n
CCOC(=O)c1ccc(NC(=O)CC2OCCN(CC)C2=O)cc1 (centres undefined),n,25.1µM
COc1cccc(-c2nc(CS(=O)CC(=O)O)c(C)o2)c1 (centres undefined),n,u
O=C(c1ccccc1)c1coc2c1C(=O)c1ccccc1C2=O,n,n
Cc1ccc2cc(COC(=O)c3ccco3)c(=O)[nH]c2c1,n,45µM
CC(C)CCNC(=O)c1cc(-c2cccnc2)nc2ccc(S(=O)(=O)N3CCC(C)CC3)cc12,x,n
Cc1ccccc1Cn1c(=O)n(CCCCC(=O)NCc2ccc3c(c2)OCO3)c(=O)c2ccccc21,x,n
COc1ccccc1NC(=S)Nc1ccccc1F,n,n
COc1ccc(C(=O)C(CCCCC(CN(C)C)C(=O)c2ccc(OC)cc2)CN(C)C)cc1 (centres undefined),n,n
COc1cccc(CNC(=O)CN2C(=O)CSc3c2c(C)nn3-c2ccccc2)c1OC,x,n
CC(c1ccccc1)N1CCN(C(=O)CCl)CC1 (centres undefined),n,45µM
Cc1ccc(C)c(NC(=O)c2nc(S(=O)(=O)Cc3ccc(F)cc3)ncc2Cl)c1,x,2.5µM
COc1ccc(/C=C/C(=O)N/C(=C\c2ccco2)C(=O)NCCc2nc3ccccc3[nH]2)cc1,n,n
CN(C)CCN(C(=O)CCS(=O)(=O)c1ccccc1)c1nc2cc3c(cc2s1)OCO3,n,u
N#Cc1cccc(NC(=O)c2cc3c(s2)-c2ccc(Cl)cc2SC3)c1,x,n
CNC(=O)COc1ccc(Nc2nnc(-c3ccc(C)c(S(=O)(=O)NC(C)(C)C)c3)c3ccccc23)cc1,x,n
COc1ccc([N+](=O)[O-])cc1N(CC(O)CN1CCOCC1)S(=O)(=O)c1ccccc1 (centres undefined),n,n
Cc1sc2ncn(CC(=O)Nc3ccc(C(C)C)cc3)c(=O)c2c1S(=O)(=O)N1CCN(c2ncccn2)CC1,x,n
SMILES,SARS PLP yeast,Sm TGR inh
CC(C)(C)C(=O)Nc1nc2c(s1)CN(Cc1ccccc1)CC2,n,25µM
CCOC(=O)N1CCc2c(sc(NCc3sccc3C)c2C(=O)Nc2cc(OC)ccc2OC)C1,x,n
C=C(C)CSc1cc(C)c(C#N)c2nc3ccccc3n12,n,3.2µM
COc1ccc(C2=NN(c3nc(-c4ccccc4)c(CC(=O)O)s3)C(c3ccco3)C2)cc1 (centres undefined),n,20µM
S=C(NCc1ccc(Cl)cc1)Nc1ccc(Cl)cc1Cl,n,n
CC(C)c1ccccc1Oc1c(C(F)(F)F)oc2c(CN3CCN(C)CC3)c(O)ccc2c1=O,x,n
Cc1ccc2c(CSc3nc4ccccc4c(=O)n3CCCO)cc(=O)oc2c1C,n,n
c1ccc(-c2nnc(-c3ccccn3)nc2NC2CCCCC2)cc1,n,n
CC12CCC(C(=O)O)(C/C1=N\O)C2(C)C (centres undefined),11µM!,n
COc1ccc(-c2noc(N(c3cccc(Cl)c3)c3nc(-c4ccc(OC)c(OC)c4)no3)n2)cc1OC,x,n
CCC(NC(=O)C(C)NC)C(=O)N1CCCC1C(=O)NC1CCCc2ccccc21 (centres undefined),n,32µM
COc1ccc([C@]23Cc4cc(OC)c(OC)cc4C(O2)c2c(cc(C)oc2=O)O3)cc1,n[6.58 µM],7.1µM
COc1ccc(NC(=O)/C(Cl)=C(/Cl)S(=O)Cc2ccc(Cl)cc2)cn1 (centres undefined),n,0.1µM
O=S(=O)(c1ccc(Br)cc1)N1CCCN(Cc2cccc(F)c2)CC1,n,n
CCOc1ccc(NC(=O)c2c(NCc3cccs3)sc3c2CCC(C)C3)cc1 (centres undefined),x,n
Cc1[nH]c2ccccc2c1C(c1ccccn1)N1CCC(C(N)=O)CC1 (centres undefined),n,0.35µM
Cc1ccc(-c2cc(NC(=O)CCl)n(-c3ccccc3)n2)cc1,n,u
COc1ccccc1N1CCN(Cc2ccc(OC)c(OC)c2OC)CC1,n,n
O=C1NC(=O)/C(=C/c2ccco2)N1,n,n
CC12CCC(C(=O)Nc3ccccc3)(C/C1=N\O)C2(C)C (centres undefined),n,n
CCN(CC)S(=O)(=O)c1ccc(NC2c3ccccc3C(=O)N2Cc2ccc3c(c2)OCO3)cc1 (centres undefined),n,n
O=C(Cn1cnc2c(nnn2-c2ccc(F)cc2)c1=O)NCc1ccco1,n,79µM
Cc1ccccc1S(=O)(=O)Cc1ccc(C(=O)NC2CCCCCC2)o1,n,n
COC(=O)c1c(C)oc(C)c1S(=O)(=O)N1CCCCC1,n,40µM
CCOc1ccc2c(c1)c(=O)c(C(=O)c1ccc(CC)cc1)cn2CC(=O)Nc1ccccc1C,x,n
SMILES,SARS PLP yeast,Sm TGR inh
O=C(CCl)c1ccc(Cc2ncc(C(F)(F)F)cc2Cl)s1,n,8.9µM
O=C(NCc1ccccc1F)c1cccc(NC(=O)N2CCSc3ncccc32)c1,x,n
CC(C)C(C(=O)NCC1CCCO1)N(CC1CCCO1)C(=O)CNS(=O)(=O)c1ccccc1 (centres undefined),n,n
O=C(Cn1cc(SCc2ccc(Cl)cc2)c2ccccc21)N1CCCC1,x,n
CC1CCc2c(sc3nnn(Cc4ccccc4Cl)c(=O)c23)C1 (centres undefined),x,n
Cc1ccc(-n2nc(C(=O)N(C)c3ccc(C)c(C)c3)c3c4ccccc4n(C)c3c2=O)cc1,x,n
Cc1cccc(C(=O)NC(=S)NCc2cccnc2)c1,n,n
O=C(COc1cccnc1[N+](=O)[O-])Nc1c(Cl)cccc1Cl,n,x
CCCOc1ccc(NC(=O)CC2C(=O)N(c3ccc(C)cc3)C(=O)N2C2CCCC2)cc1 (centres undefined),x,n
COc1cc(CN2CCN(CCCc3ccccc3)C(CCO)C2)cc(OC)c1O (centres undefined),n,20µM
CC(=O)N1CCCc2cc(S(=O)(=O)N(C)CC(=O)Nc3ccc(Cl)cc3C)ccc21,x,n
COc1ccc(S(=O)(=O)n2nc(C)c(S(=O)(=O)N3CCCCCC3)c2C)cc1C,x,n
COc1ccc(NC(=O)Nc2cccc3c2O[C@H](CN(C)C(=O)Nc2ccc(OC)cc2)[C@@H](C)CN([C@H](C)CO)C3=O)cc1,n,x
CCCNC(=O)c1ccc2c(=O)c(O)c(-c3ccc(F)cc3)[nH]c2c1,13µM,n
COCCNC(=O)Cn1cnc2c(cnn2-c2ccc(C)cc2)c1=O,n,89µM
CCOc1ccc(C(=O)NCCc2sc(-c3cccc(F)c3)nc2C)cc1OCC,x,n
CCOC(=O)Cn1c(=O)oc2cc(S(=O)(=O)N3CCN(c4cccc(C)c4)C(C)C3)ccc21 (centres undefined),x,n
